Assay outcomes from PubChem.
Most compounds without a hit are left out; they make up all but 0.81% or so of the library.
SRC1 inh: inhibitors of human steroid receptor coactivator 1 (SRC1) | Q15788 | HEK293 GAL4-SRC1 luciferase reporter, luminescence | inhibition, % at 3.6 µM | actives 0.12% (n = 360,000);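 active = inhibition above the campaign mean plus 3 SD, with each screening campaign given its own cutoff, cut at about 60% in these data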
NCOA2 inhibitor: human SRC2 (NCOA2) inhibition; Q15596; HEK293 GAL4-SRC2 luciferase reporter, luminescence; inhibition, % at 9 µM; actives 0.17% (n = 370,000); AID 651957;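 active = inhibition above the mean inhibition of all tested compounds plus 3 SD, set per campaign, cut at about 52% in these data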
SRC3 inh: inhibits human SRC3 coactivator | inhibition, % at 3.6 µM | actives 0.17% (n = 360,000) | HEK293 GAL4-SRC3 luciferase reporter, luminescence | Q9Y6Q9;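 active = inhibition above a per-campaign cutoff, the mean of all compounds plus 3 SD, cut at about 60% in these data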;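 note: higher means less SRC3-driven luciferase light from the GAL4 reporter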
NR2F2 inh: inhibitors of human COUP-TFII (NR2F2); P24468; HEK293T NGFI-A luciferase reporter, luminescence; inhibition, % at 8.6 µM; actives 0.7% (n = 370,000); AID 686940;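 active = inhibition above a per-plate cutoff, mean inhibition of test wells between control levels plus 3 SD, cut at about 38% in these data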;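 note: cells cotransfected with COUP-TFII expression vector driving the NGFI-A reporter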
LRH-1 inv ag: NR5A2 inverse agonism in reporter assay. O00482. HEK293T StAR-luciferase reporter, LRH-1 transfected, 24 h. inhibition, % at 3.6 µM. actives 0.13% (n = 360,000);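 active = inhibition above the mean inhibition of all tested compounds plus 3 SD, cut at about 73% in these data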
Target sequence (O00482 whole entry, looked up): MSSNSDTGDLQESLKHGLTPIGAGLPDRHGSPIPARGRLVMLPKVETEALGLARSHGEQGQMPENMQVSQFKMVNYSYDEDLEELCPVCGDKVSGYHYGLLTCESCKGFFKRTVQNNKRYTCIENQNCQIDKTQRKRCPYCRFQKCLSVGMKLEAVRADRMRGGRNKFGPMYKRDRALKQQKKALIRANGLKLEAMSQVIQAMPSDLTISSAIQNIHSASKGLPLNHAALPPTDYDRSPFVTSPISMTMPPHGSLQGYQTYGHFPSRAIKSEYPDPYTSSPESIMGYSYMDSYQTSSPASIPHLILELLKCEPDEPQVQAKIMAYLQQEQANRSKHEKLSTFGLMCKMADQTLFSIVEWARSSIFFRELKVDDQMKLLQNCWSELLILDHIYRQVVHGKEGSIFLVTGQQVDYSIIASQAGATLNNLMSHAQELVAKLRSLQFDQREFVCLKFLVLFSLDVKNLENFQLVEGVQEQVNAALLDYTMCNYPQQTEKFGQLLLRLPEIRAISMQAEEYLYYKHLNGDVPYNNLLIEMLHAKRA
Gal4-VP16 ctr: VP16 inhibition counter-screen for COUP-TFII. HEK293 Gal4-VP16 luciferase reporter, luminescence. actives 25% (n = 2,500). shares compounds with NR2F2 inh. inhibition, % at 8.5 µM; in the data active = inhibition above about 13%
NR2F2 inh conf: COUP-TFII (NR2F2) inhibition, confirmation assay | HEK293 NGFI-A luciferase reporter, luminescence | inhibition, % at 8.5 µM | shares compounds with NR2F2 inh | actives 45% (n = 2,500);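 active = mean inhibition over three repeats above a set limit taken from the earlier primary screen, cut at about 38% in these data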
Large screens that a line does not name were inactive (follow-up assays come after a bar, where shown).

Cc1ccccc1C(=O)O/N=C(\N)c1ccncc1	none
CCOc1ccc(S(=O)(=O)N(CC)CC(=O)NCc2cccnc2)cc1C	none
COc1cc(C=C2CCCC(=Cc3ccc(OCC4CO4)c(OC)c3)C2=O)ccc1OCC1CO1 (stereo not drawn)	NR2F2 inh 69 | Gal4-VP16 ctr 25 | NR2F2 inh conf 69
CCOC(=O)[C@]12CCCC=C1N(CCCOC)C(=O)[C@@H]2CC(=O)N1CCC(c2ccccc2)CC1	none (no result: SRC1 inh, SRC3 inh, LRH-1 inv ag)
COc1ccc(S(=O)(=O)N2CCN(C(=O)c3ccccc3Cc3ccccc3)CC2)cc1OC	none
O=C(Nc1ccc2c(c1)OCCO2)C(c1cc2ccccc2o1)N1CCN(c2ccc(C(F)(F)F)cn2)CC1 (stereo not drawn)	none
COc1ccc(CNC(=O)c2sc(=O)n(Cc3ccc(S(=O)(=O)N(C)C)cc3)c2C)cc1	NR2F2 inh 45 | Gal4-VP16 ctr inactive | NR2F2 inh conf inactive
C=CCn1c(C)cc(C(=O)COc2ccc(C)nc2[N+](=O)[O-])c1C	NCOA2 inhibitor 61, NR2F2 inh 40 | Gal4-VP16 ctr inactive | NR2F2 inh conf inactive
CSc1ccc(CN2CCN(C(=O)c3ccc([N+](=O)[O-])cc3)CC2)cc1	NR2F2 inh 71 | Gal4-VP16 ctr inactive | NR2F2 inh conf 44
Cc1ccc(CNC(=O)C(Cc2ccccc2)NS(=O)(=O)c2cccs2)cc1 (stereo not drawn)	none
Cc1cc(C(=O)COC(=O)c2ccc3c(c2)OCO3)c(C)n1Cc1cccs1	none
O=C(NCC1CCN(Cc2ccc(Cl)cc2)CC1)C1CCCN(c2ncnc3c2nc2n3CCCCC2)C1 (stereo not drawn)	NR2F2 inh 58.4 | Gal4-VP16 ctr inactive | NR2F2 inh conf inactive
CCOC(=O)c1ccc(NC(=O)c2cccc(S(=O)(=O)N3CCOCC3)c2)cc1	NR2F2 inh 38.2 | Gal4-VP16 ctr inactive | NR2F2 inh conf inactive
C=CC(=O)N1C/C(=C/c2ccc(Cl)cc2)C(=O)/C(=C\c2ccc(Cl)cc2)C1	NCOA2 inhibitor 60, NR2F2 inh 90 | Gal4-VP16 ctr 85 | NR2F2 inh conf 102
O=C(Nc1ccc(OCc2ccccc2)cc1)c1cccnc1	none
CCN(CC)c1ccc(/C=C/c2ccc3ccc(OC)cc3[n+]2CC)cc1	NR2F2 inh 51, LRH-1 inv ag 74 | Gal4-VP16 ctr 20 | NR2F2 inh conf 67
CC(=O)c1c(C)oc2ccc(N(C(C)=O)S(=O)(=O)c3cccc4cccnc34)cc12	NR2F2 inh 38 | Gal4-VP16 ctr inactive | NR2F2 inh conf inactive
CS(=O)(=O)N(CC(=O)Nc1ccc(CC#N)cc1)c1ccc(C23CC4CC(CC(C4)C2)C3)cc1	none
C/C(=N/NC(=O)CN(c1ccccc1)S(=O)(=O)c1ccccc1)c1ccccc1O	NR2F2 inh 41 | Gal4-VP16 ctr inactive | NR2F2 inh conf inactive
Cc1ccc[n+](CC(=O)Nc2cc(C(F)(F)F)ccc2Cl)c1	none
Cc1cc(C)cc(C(=O)OCCN2CCN(C3CN(Cc4cn(Cc5ccccc5F)nn4)S(=O)(=O)C3)CC2)c1 (stereo not drawn)	NR2F2 inh 48.5 (no result: SRC1 inh, SRC3 inh, LRH-1 inv ag) | Gal4-VP16 ctr inactive | NR2F2 inh conf inactive
Cc1cc(C(=O)CN2C(=O)c3ccccc3S2(=O)=O)c(C)n1C(C)C	NCOA2 inhibitor 58, NR2F2 inh 63 | Gal4-VP16 ctr 49 | NR2F2 inh conf 63
Cc1cc(C)c(C#N)c(SCc2nnc(-c3ccccc3)o2)n1	SRC1 inh 80, NCOA2 inhibitor 67, SRC3 inh 79, NR2F2 inh 81, LRH-1 inv ag 87 | Gal4-VP16 ctr 57 | NR2F2 inh conf 92
NC(=O)c1ccsc1NC(=O)c1ccc(S(=O)(=O)N2CCCc3ccccc32)cc1	NR2F2 inh 38 | Gal4-VP16 ctr inactive | NR2F2 inh conf inactive
CC(Oc1ccc(Br)cc1)C(=O)Nc1ccncc1 (stereo not drawn)	none
O=C(Nc1ccc(OCc2ccccc2Cl)cc1)c1cccnc1	NCOA2 inhibitor 67, NR2F2 inh 38 | Gal4-VP16 ctr inactive | NR2F2 inh conf inactive
CC(Oc1ccc(Br)cc1Cl)C(=O)Nc1ccncc1 (stereo not drawn)	NR2F2 inh 45 | Gal4-VP16 ctr inactive | NR2F2 inh conf inactive
C=CC[C@@H]1NN2C(=O)[C@@H](CCCC)[C@@H]3c4ccccc4C=NN3[C@@H]2c2ccccc21	none (no result: SRC1 inh, SRC3 inh, LRH-1 inv ag)
COCC(C)NS(=O)(=O)c1ccc(C(=O)NC(Cc2ccccc2)c2ccccc2)cc1 (stereo not drawn)	none
CC[n+]1ccc(/C=C/c2c[nH]c3ccccc23)cc1	NR2F2 inh 51 | Gal4-VP16 ctr inactive | NR2F2 inh conf inactive
CSc1ccc(CN(C)C(=O)c2cccc(S(=O)(=O)N3CCN(Cc4ccccc4)CC3)c2)cc1	NR2F2 inh 41 | Gal4-VP16 ctr inactive | NR2F2 inh conf inactive
O=C(CSc1nncs1)Nc1ccc2c(c1)OCO2	none
O=C(Nc1ccc(N2CCCCCC2)cc1)c1cccc(S(=O)(=O)N2CCOCC2)c1	NR2F2 inh 46.0 | Gal4-VP16 ctr inactive | NR2F2 inh conf 38.3
OC[C@@H]1CN(Cc2ccccc2)C[C@H](n2cnc3c(NC4CC4)ncnc32)O1	none
CCN(CC)S(=O)(=O)c1cc(C(=O)NC2CCCCC2)ccc1C	none
O=C(CCn1nnc(-c2cccs2)n1)NCc1cccs1	none (no result: SRC1 inh, SRC3 inh, LRH-1 inv ag)
Cc1nc(N2CCN(Cc3ccccc3)CC2)nc2c1C(=O)CC(C)C2 (stereo not drawn)	none
O=C(CN1CCC(c2nc3ccccc3s2)CC1)NCc1cccs1	NR2F2 inh 53 | Gal4-VP16 ctr inactive | NR2F2 inh conf inactive
CC(NC(=O)C(=O)N1CCCCC1)C(c1cccs1)N1CCN(C)CC1 (stereo not drawn)	none
CCN1C/C(=C/c2ccc(N3CCOCC3)cc2)C(=O)/C(=C/c2ccc(N3CCOCC3)cc2)C1	NR2F2 inh 37.4 | Gal4-VP16 ctr 23.9 | NR2F2 inh conf 39.4
O=C(Nc1ccc(CN2CCS(=O)(=O)CC2)cc1)c1ccc(C(F)(F)F)cc1	NR2F2 inh 50 | Gal4-VP16 ctr inactive | NR2F2 inh conf inactive
CCCN1CCN(C(=O)C(NC(=O)c2ccco2)C(C)C)CC1 (stereo not drawn)	none
Cc1ccc(C#N)c(SCc2nnc(-c3ccc(Cl)cc3)o2)n1	SRC1 inh 69, NCOA2 inhibitor 54, SRC3 inh 75, NR2F2 inh 77 | Gal4-VP16 ctr 45 | NR2F2 inh conf 89
CN(Cc1ccccc1)C(=O)c1ccc(NC(=O)Cc2ccc(NC(=O)C3CCCN(C(=O)C4CC4)C3)cc2)cc1 (stereo not drawn)	none
Cc1cc(C)n(-c2ccc(C(=O)Nc3ccc(C)c(S(=O)(=O)N4CCOCC4)c3)cc2)n1	NR2F2 inh 50.6 | Gal4-VP16 ctr inactive | NR2F2 inh conf inactive
Nc1cc[n+](CC(=O)c2ccc3c(c2)OCCO3)cc1	NR2F2 inh 39.7 | Gal4-VP16 ctr inactive | NR2F2 inh conf inactive
CSc1ccc(CN(C)C(=O)c2cc(S(=O)(=O)NCc3ccccc3)ccc2C)cc1	NR2F2 inh 53 | Gal4-VP16 ctr inactive | NR2F2 inh conf inactive
